# In PubChem BioAssay (EPA / NIEHS):
# “And” between values parts separate entries of the source, which are not always exact repeats. Identical values can stand only once. Some structures have more than one record in an assay (separate samples or runs), and their calls can disagree. The source made the active and inactive calls. The calls were made as follows: active = hit-call score of the fitted dose curve at least 0.9, where 1 is the maximum; inactive = score below 0.9.
# Target: Hypoxia-inducible factor 1-alpha (Homo sapiens) (UniProt Q16665)
# Sequence (Q16665 whole entry, looked up): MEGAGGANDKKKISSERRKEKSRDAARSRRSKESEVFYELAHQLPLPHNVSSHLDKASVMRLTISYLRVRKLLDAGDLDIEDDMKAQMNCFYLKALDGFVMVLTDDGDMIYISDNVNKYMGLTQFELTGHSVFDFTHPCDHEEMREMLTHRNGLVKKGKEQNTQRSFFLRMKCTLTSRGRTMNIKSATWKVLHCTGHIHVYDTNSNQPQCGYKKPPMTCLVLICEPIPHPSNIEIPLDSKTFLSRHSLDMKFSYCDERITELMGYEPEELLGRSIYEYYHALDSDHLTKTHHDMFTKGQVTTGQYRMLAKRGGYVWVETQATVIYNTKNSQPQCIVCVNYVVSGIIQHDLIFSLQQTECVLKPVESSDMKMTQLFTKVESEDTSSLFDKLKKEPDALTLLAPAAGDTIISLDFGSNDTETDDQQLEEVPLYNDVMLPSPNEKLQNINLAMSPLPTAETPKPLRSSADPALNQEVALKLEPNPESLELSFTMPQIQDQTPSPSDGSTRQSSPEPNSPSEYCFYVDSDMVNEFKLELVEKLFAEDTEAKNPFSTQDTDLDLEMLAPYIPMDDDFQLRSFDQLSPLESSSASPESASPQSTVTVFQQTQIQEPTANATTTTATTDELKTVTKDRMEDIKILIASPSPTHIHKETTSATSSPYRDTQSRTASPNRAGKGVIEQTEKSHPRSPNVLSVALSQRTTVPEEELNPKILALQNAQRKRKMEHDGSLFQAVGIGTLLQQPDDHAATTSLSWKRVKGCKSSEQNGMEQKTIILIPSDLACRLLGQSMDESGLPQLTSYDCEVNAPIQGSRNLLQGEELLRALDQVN
# Experiment: ATG_HIF1a_CIS: Attagene CIS-FACTORIAL HepG2 Assay for human Hypoxia Inducible Factor 1 (HIF1A) (AID 2282951)
# Settings: HepG2 Attagene cis-factorial HIF1a reporter transcription; actives raise or lower the signal
# Method: ATG_CIS is a cell-based, multiplexed-readout assay that uses HepG2, a human liver cell line, with measurements taken at 24 hours after chemical dosing in a 24-well plate.ATG_HIF1a_CIS is one of 52 assay component(s) measured or calculated from the ATG_CIS assay. It is designed to make measurements of mRNA induction, a form of inducible reporter, as detected with fluorescence intensity signals by Reverse transcription polymerase chain reaction (RT-PCR) and Capillary electrophoresis technology.Data from the assay component ATG_HIF1a_CIS was analyzed into 1 assay endpoint. This assay endpoint, ATG_HIF1a_CIS, was analyzed with bidirectional fitting relative to DMSO as the negative control and baseline of activity. Using a type of inducible reporter, measures of mRNA for gain or loss-of-signal activity can be used to understand the reporter gene at the transcription factor-level as they relate to the gene HIF1A. Furthermore, this assay endpoint can be referred to as a primary readout, because this assay has produced multiple assay endpoints where this one serves a reporter gene function. To generalize the intended target to other relatable targets, this assay endpoint is annotated to the dna binding intended target family, where the subfamily is basic helix-loop-helix protein.
# Human liver HepG2 cells are transiently transfected with multiple reporter transcription units (MRTUs) in 6-well plates using FuGene 6 reagent (Roche; 3 ml FuGene/1 mg DNA). The MRTU constructs are regulated by a cis-regulating element (promoter). […] A major difference between the CIS and TRANS system is that in CIS activities of endogenous TFs are measured, whereas the TRANS assay evaluates changes in activities of exogenous, chimeric NR-Gal4 proteins. […] At the end of 24 hour incubation, total RNA was isolated using TriZol reagent (Invitrogen). The isolated RNA is then reverse-transcribed using oligo(dT) primer and Mo-MLV reverse transcriptase (Invitrogen) with DNAse I (Ambion) treatment for 30 min. The one-tenth of the produced cDNA was amplified by PCR using Taq DNA polymerase (Invitrogen) and two reporter sequence-specific primers. The PCR products were fluorescently labeled by primer extension with 6-arboxyfluorescein (6-FAM) 5'-labeled reporter sequence-specific primer (2 min at 95 C, 20 s at 68 C and 10 min at 72 C) and these products were digested with 5U of HpaI (New England Biolabs) for 2h at 37 C. The fragments were purified using Qiaquick PCR columns (Qiagen), analyzed on an ABI 3130xL genetic analyzer (Applied Biosystems) with peak positions identified by using a set of X-rhodamine (ROX)-labeled MapMarker1000 molecular weight standards (BioVentures). The raw capillary electrophoresis data was processed using Attagraph software (Attagene).
Compound,outcome,AC50
O=c1cc[nH]cc1,inactive,
CC(O)CNCC(C)O (stereo not given),inactive,
CCOC(=O)COC(=O)c1ccccc1C(=O)OCC,inactive,
CC(=O)OC/C=C(C)/C=C/C=C(C)/C=C/C1=C(C)CCCC1(C)C,inactive,
O=S1(=O)CC(Cl)(Cl)C(Cl)(Cl)C1,inactive,
Cc1cccc(O)c1,inactive,
Cc1ccncc1,inactive,
[Cu+],inactive,
CC(=O)CCC=C(C)CCC=C(C)C,inactive,
C=C(C)C(=O)OCCOCCOC(=O)C(=C)C,inactive,
CCCCCCCCOC(=O)c1ccc(O)cc1,inactive,
CC/C=C\C#N,inactive,
C#C[C@]1(O)CC[C@H]2[C@@H]3CCc4cc(O)ccc4[C@H]3CC[C@@]21C,inactive,49 µM (active) and 67.4 µM (active)
CCOCC(C)O (stereo not given),inactive,
CC(=O)c1ccc(C)cc1,inactive,
O=C(O)c1cccc(Cl)n1,inactive,
Cc1cc(O)c(C)c(C)c1O,inactive,
CC(C)(C)c1cccc(O)c1,inactive,
CC1=CC(O)CC(C)(C)C1 (stereo not given),inactive,
CCCCN(CCO)CCO,inactive,

Compound,outcome,AC50
COc1ccc(OC)cc1,inactive,
COc1ccc(C(C)=O)cc1,inactive,
O=C(O)c1ccco1,inactive,
CC(O)CN (stereo not given),inactive,
CC(C)=CC(=O)O,inactive,
CC(C)(C)c1ccc(S)cc1,inactive,
CCOC(=O)CC(C)C,inactive,
CCCCCCCCCOS(=O)(=O)O,inactive,
C=CCOCC(O)CO (stereo not given),inactive,
COc1cc(OC)c2ccc(=O)oc2c1,inactive,
OC[C@@H](O)[C@H](O)[C@@H](O)[C@@H](O)CO,inactive,
O=C(O)c1cc2ccccc2cc1O,inactive,
O=C(O)C1=NN(c2ccc(S(=O)(=O)O)cc2)C(=O)C1,inactive,
CCCCCCCCCCCCN1CCOCC1,inactive,
Nc1cc([N+](=O)[O-])ccc1C(=O)O,inactive,
NNC(=O)OCc1ccccc1,inactive,
CCOc1ccc(NC(C)=O)cc1,inactive,
CCCCCc1cccc(=O)o1,inactive,
CC=CC(=O)C1=C(C)C=CCC1(C)C,inactive,
